# Results taken from PubChem BioAssay AID2242 (National Center for Advancing Translational Sciences (NCATS), 2010).
# Screen size: about 200,000 compounds; about 720 (0.36%) were called active. Roughly 8% stayed inconclusive and do not appear here. Calls follow the shape of the dose curve; as a rule, active = well fitted activation curve with a large enough effect; inconclusive = small, poorly fitted or top-dose-only effect, or effect the other way, or another doubt; inactive = flat fitted curve, though single readings scatter. This is one part of the list.
# Target: Lysosomal alpha-glucosidase (Homo sapiens) (UniProt P10253)
# Assay: qHTS Assay for Activators of Human alpha-Glucosidase as a Potential Chaperone Treatment of Pompe Disease; also: nearly all actives have a fitted effect of over 80% in size
# Settings: purified enzyme, 4-MU-alpha-glucoside fluorescence, 20 min
# Text: NIH Chemical Genomics Center [NCGC] NIH Molecular Libraries Probe Production centers Network [MLPCN] MLPCN Grant: 1R03MH084841-01 Assay Submitter (PI): Wei Zheng NCGC Assay Overview: Alpha-glucosidase is responsible for hydrolysis of terminal, non-reducing 1,4-linked alpha-D-glucose residues with release of alpha-D-glucose. It is a lysosomal hydrolase that is required for the degradation of a small percentage (1-3%) of cellular glycogen in human. Deficiency of this enzyme results in glycogen-storage disease type II (GSDII), also referred to as Pompe disease, an autosomal recessive disorder. Structurally normal glycogen is accumulated in lysosomes and cytoplasm in affected patients, primarily in muscle tissues. Excessive glycogen storage within lysosomes may interrupt normal functioning of other organelles and leads to cellular injury. In turn, this leads to enlargement and dysfunction of the entire organ involved (eg, cardiomyopathy and muscle weakness). It has reported that the improper folding and trafficking of alpha-glucosidase resulting from the genetic mutations may account for a significant number of Pompe patients. […] We optimized this alpha-glucosidase assay in 1536-well plate format for identifying the novel small molecule inhibitors with the structures other than the sugar analogs in order to develop the new pharmacological chaperones, but are also able to detect potential activators. In conjunction with assays against alpha-galactosidase (AID 1467), fluorogenic false positive compounds can be identified.
# NCGC Assay Protocol Summary: This is a fluorogenic enzyme assay with 4-methylumbelliferyl-alpha-D-[…] as the substrate and human alpha-glucosidase as the enzyme preparation. Upon the hydrolysis of this fluorogenic substrate, the resulting product, 1. 4-methyllumbelliferone, can be excited at 365 nm and emits at 440 nm which can be detected by a standard fluorescence plate reader. Data were normalized to the controls for basal activity (without enzyme) and 100% activity (with enzyme). In the AC50 values were determined from concentration-response data modeled with the standard Hill equation. Assay buffer: 50 mM citric acid (titrated with potassium phosphate to pH 5.0), 0.005% Tween-20, pH 5.0. (pH 5.0 is an optimal condition for this enzyme assay) 1536-well assay protocol for the human alpha-glucosidase: (1) Add 2 ul/well of enzyme (4 nM final) (2) Add 23 nL compounds in DMSO solution. The final titration was 0.7 nM to 77 uM. (3) Add 1 ul of substrate (400 uM final) (4) Incubate at room temperature for 20 min. (5) Add 2 ul stop solution (1M NaOH and 1M Glycine mixture, pH 10) (6) Detect the assay plate in a ViewLux plate reader (PerkinElmer) with Ex=365 nm and Em=440nm. Keywords: Alpha-glucosidase, Pompe Disease, pharmacological chaperone, chaperone therapy, high throughput screening, alpha-glucosidase inhibitor, MLSMR, MLSCN, NIH Roadmap, qHTS and NCGC
# Potency is read from the fitted curve at half-maximal effect.
row,Structure (SMILES),Potency
1,COCCN1Cc2cc(=O)n3c([nH]c4ccccc43)c2C1=N,31.6 µM (active)
2,CC(C)OCCCNC(=O)c1c(N)n(CC2CCCO2)c2nc3ccccc3nc12 (centres undefined),39.8 µM (active)
3,CC(=O)N1CCC2(CC1)CC(=O)c1cc(OCC(=O)N3CCC4(CC3)OCCO4)ccc1O2,31.6 µM (active)
4,COC(=O)c1c(N)n(Cc2ccc(OC)cc2)c2nc3ccccc3nc12,35.5 µM (active)
5,CC(C)CCn1c(N)c(C(=O)OCC2CCCO2)c2nc3ccccc3nc21 (centres undefined),31.6 µM (active)
6,CCOP(=O)(OCC)c1nc(-c2cccc3ccccc23)oc1N1CCCCC1,35.5 µM (active)
7,CCCCn1c(NC(=O)c2ccc(Br)o2)c(C(=O)OCC)c2nc3ccccc3nc21,35.5 µM (active)
8,CCOP(=O)(OCC)c1nc(-c2cccc3ccccc23)oc1N1CCOCC1,39.8 µM (active)
9,CC(C)OC(=O)c1c(N)n(CC2CCCO2)c2nc3ccccc3nc12 (centres undefined),35.5 µM (active)
10,CCC(C)OC(=O)c1c(N)n(Cc2cccs2)c2nc3ccccc3nc12 (centres undefined),35.5 µM (active)
11,CCOC(=O)c1c(N)n(CCCOC(=O)c2ccco2)c2nc3ccccc3nc12,35.5 µM (active)
12,COCCNC(=O)c1c(N)n(Cc2ccco2)c2nc3ccccc3nc12,31.6 µM (active)
13,COc1ccc(-c2cc(=NCCCCCC(=O)O)c3cc(C)ccc3o2)cc1,31.6 µM (active)
14,COc1ccc(-c2cc(=NCCC(=O)O)c3cc(C)ccc3o2)cc1,28.2 µM (active)
15,COCCOC(=O)c1c(N)n(Cc2ccco2)c2nc3ccccc3nc12,35.5 µM (active)
16,O=C(c1cc2c(s1)-c1ccccc1OC2)N1CCC2(CC1)OCCO2,39.8 µM (active)
17,COP(=O)(OC)c1nc(-c2cccc3ccccc23)oc1N1CCCCC1,35.5 µM (active)
18,CCCOC(=O)c1c(N)n(Cc2cccs2)c2nc3ccccc3nc12,39.8 µM (active)
19,COP(=O)(OC)c1nc(-c2cccc3ccccc23)oc1NCCc1ccccc1,31.6 µM (active)
20,CC(C)CCn1c(N)c(C(=O)NCc2cccs2)c2nc3ccccc3nc21,28.2 µM (active)

row,Structure (SMILES),Potency
1,CC(C)(C)OC(=O)c1c(N)n(Cc2ccco2)c2nc3ccccc3nc12,35.5 µM (active)
2,COC(=O)c1ccc(C(=O)OC)c(NC(=O)Oc2ccccc2)c1,31.6 µM (active)
3,COCCOC(=O)c1c(N)n(Cc2ccccc2)c2nc3ccccc3nc12,35.5 µM (active)
4,CCOC(=O)c1c(N)n(Cc2ccc(OC)cc2)c2nc3ccccc3nc12,25.1 µM (active)
5,CCCNC(=O)c1c(N)n(CC2CCCO2)c2nc3ccccc3nc12 (centres undefined),31.6 µM (active)
6,N#Cc1c(Cl)nc(Cl)c2c1CCN(Cc1ccccc1)C2,31.6 µM (active)
7,COCCCn1c(N)c(C(=O)OCCOC)c2nc3ccccc3nc21,31.6 µM (active)
8,CC(C)CCOC(=O)c1c(N)n(CC2CCCO2)c2nc3ccccc3nc12 (centres undefined),39.8 µM (active)
9,N#CC1=C(N)Oc2c(c(=O)oc3ccccc23)C1c1ccc(OC(=O)N2CCOCC2)cc1 (centres undefined),35.5 µM (active)
10,Nc1c(C(=O)NCCN2CCOCC2)c2nc3ccccc3nc2n1Cc1ccco1,39.8 µM (active)
11,CCCCCn1c(N)c(C(=O)NCCN2CCOCC2)c2nc3ccccc3nc21,35.5 µM (active)
12,COCCCn1c(N)c(C(=O)OC(C)COC)c2nc3ccccc3nc21 (centres undefined),39.8 µM (active)
13,CN1CCc2c(C#N)c(Cl)nc(Cl)c2C1,35.5 µM (active)
14,CCOC(=O)c1c(N)n(Cc2ccco2)c2nc3ccccc3nc12,39.8 µM (active)
15,COCCOC(=O)c1c(N)n(Cc2ccc(OC)cc2)c2nc3ccccc3nc12,35.5 µM (active)
16,Nc1c(C(=O)OC2CCCCC2)c2nc3ccccc3nc2n1CC1CCCO1 (centres undefined),35.5 µM (active)
17,CCCCn1c(N)c(C(=O)OCC2CCCO2)c2nc3ccccc3nc21 (centres undefined),35.5 µM (active)
18,COc1ccc(CNc2oc(-c3cccc4ccccc34)nc2P(=O)(OC)OC)cc1,35.5 µM (active)
19,CCOP(=O)(OCC)c1nc(-c2cccc3ccccc23)oc1NCCc1ccc(OC)cc1,31.6 µM (active)
